Compound activity: PubChem, The Scripps Research Institute Molecular Screening Center
PP1 counter – counter-screen for PP5 inhibitors: inhibitors of human PP1-alpha | P62136 | purified PP1alpha, OMFP fluorescence | inhibition, % at 6.7 µM | 320,000 compounds, 0.9% hits | AID 2235;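 active = inhibition above the mean inhibition of all tested compounds plus 3 SD, computed separately for each screening campaign, cut at about 15% in these data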
PAFAH2 inh – inhibitors of human PAFAH2; Q99487; recombinant PAFAH2, FP-rhodamine activity probe, fluorescence polarization; inhibition, % at 3.39 µM; 340,000 compounds, 0.99% hits;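 active = inhibition above the mean over all tested compounds plus 3 SD, cut at about 30% in these data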;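 also: inhibitors block probe labeling of enzyme so polarization drops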
PAFAH1B2 inh – inhibitors of human PAFAH1B2; recombinant PAFAH1B2, FP-rhodamine activity probe, fluorescence polarization; inhibition, % at 3.39 µM; 340,000 compounds, 1.2% hits;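 active = inhibition above the mean of all tested compounds plus 3 SD, cut at about 24% in these data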
PAFAH1B3 FP inh – inhibitors of human PAFAH1B3; 340,000 compounds, 0.28% hits; Q15102; recombinant PAFAH1B3, FP-rhodamine probe, fluorescence polarization; AID 492972; inhibition, % at 3.39 µM;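 active = inhibition above the screen-wide average of all tested compounds plus 3 SD, cut at about 25% in these data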
PP5 primary – PP5 (human) phosphatase inhibition | purified PP5c, OMFP substrate fluorescence | inhibition, % at 6.7 µM | P53041 | 320,000 compounds, 0.18% hits;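 active = inhibition above the campaign's mean inhibition across all tested compounds plus 3 SD, cut at about 9.5% in these data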
Target sequence (P53041 whole entry, looked up): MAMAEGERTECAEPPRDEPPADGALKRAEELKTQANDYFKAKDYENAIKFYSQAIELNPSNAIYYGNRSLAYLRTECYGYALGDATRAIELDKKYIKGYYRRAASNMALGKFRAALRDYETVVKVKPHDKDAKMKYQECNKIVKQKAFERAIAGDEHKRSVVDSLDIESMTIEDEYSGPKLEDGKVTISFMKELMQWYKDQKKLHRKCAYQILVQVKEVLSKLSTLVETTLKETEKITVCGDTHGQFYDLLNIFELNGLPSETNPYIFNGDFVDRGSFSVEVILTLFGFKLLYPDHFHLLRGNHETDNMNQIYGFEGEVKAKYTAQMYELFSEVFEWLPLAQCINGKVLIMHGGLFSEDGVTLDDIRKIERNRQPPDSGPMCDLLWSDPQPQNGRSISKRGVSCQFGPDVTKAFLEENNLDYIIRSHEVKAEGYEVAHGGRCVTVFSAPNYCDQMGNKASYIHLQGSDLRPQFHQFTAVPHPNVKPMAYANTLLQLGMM
pPAFAH FP inh – inhibitors of human plasma PAF acetylhydrolase (pPAFAH); 330,000 compounds, 1.5% hits; Q13093; AID 463082; recombinant pPAFAH, FP-rhodamine probe fluorescence polarization; inhibition, % at 3.39 µM;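 active = inhibition above the mean inhibition across the screen plus 3 SD, cut at about 25% in these data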;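 also: inhibitors block binding of the rhodamine activity-based probe so polarization drops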
A number is an active result. An excerpt weighted towards active compounds, which were near 3.4% of everything screened.

O=S(=O)(c1ccc(F)cc1)N1CCN(C(=S)NCCc2ccccc2)CC1 was read as PP1 counter inactive, PAFAH2 inh inactive, PAFAH1B2 inh 24, PAFAH1B3 FP inh inactive, PP5 primary inactive and pPAFAH FP inh inactive.
For O=S(=O)(c1ccc(F)cc1)N1CCN(C(=S)NCc2ccccc2)CC1 the results were PP1 counter inactive, PAFAH2 inh inactive, PAFAH1B2 inh inactive, PAFAH1B3 FP inh inactive, PP5 primary inactive and pPAFAH FP inh inactive.
Screening COc1cc(C(=O)OCC(C)=O)ccc1OCc1c(C)noc1C returned PAFAH2 inh inactive, PAFAH1B2 inh inactive and PAFAH1B3 FP inh inactive.
`COc1ccc(-n2c(SCC(=O)Nc3ccccc3OC)nc(O)cc2=O)cc1` gave PP1 counter inactive, PAFAH2 inh inactive, PAFAH1B2 inh inactive, PAFAH1B3 FP inh inactive, PP5 primary inactive and pPAFAH FP inh inactive.
`O=C(/C=C/c1ccc(-c2ccccc2)o1)c1ccccc1` gave PP1 counter inactive, PAFAH2 inh inactive, PAFAH1B2 inh inactive, PAFAH1B3 FP inh inactive, PP5 primary inactive and pPAFAH FP inh 26.6.
`Cc1ccc(NC(=O)Nc2ccc(Cl)cn2)cc1` gave PAFAH2 inh inactive, PAFAH1B2 inh inactive and PAFAH1B3 FP inh inactive.
Screening Cc1cc(C(=O)C(=O)N(C)C)c(C)n1-c1ccc([N+](=O)[O-])cc1 returned PP1 counter inactive, PAFAH2 inh inactive, PAFAH1B2 inh inactive, PAFAH1B3 FP inh inactive, PP5 primary inactive and pPAFAH FP inh inactive.
COc1cccc(C(=O)CN2CCN(S(=O)(=O)c3ccc(Br)cc3)CC2)c1 was read as PP1 counter inactive, PAFAH2 inh inactive, PAFAH1B2 inh 29.1, PAFAH1B3 FP inh inactive, PP5 primary inactive and pPAFAH FP inh inactive.
`O=C(COC(=O)COc1ccc(Br)cc1)NC1CCCCCC1` gave PP1 counter inactive, PAFAH2 inh inactive, PAFAH1B2 inh inactive, PAFAH1B3 FP inh inactive, PP5 primary inactive and pPAFAH FP inh inactive.
`Cc1ccc(CN(C(=O)Cn2nnc3ccccc32)C(C(=O)NCc2ccco2)c2cccs2)cc1` (stereo not drawn) gave PP1 counter 17, PAFAH2 inh inactive, PAFAH1B2 inh inactive, PAFAH1B3 FP inh inactive, PP5 primary inactive and pPAFAH FP inh inactive.
For O=C(COC(=O)CC1CC2CCC1C2)Nc1cc([N+](=O)[O-])ccc1F (stereo not drawn) the results were PP1 counter inactive, PAFAH2 inh 49, PAFAH1B2 inh 42, PAFAH1B3 FP inh inactive, PP5 primary inactive and pPAFAH FP inh inactive.
For CCOC(=O)c1c(C)[nH]c(N=Nc2ccc(C)cc2C)c1C the results were PP1 counter inactive, PAFAH2 inh inactive, PAFAH1B2 inh inactive, PAFAH1B3 FP inh inactive, PP5 primary inactive and pPAFAH FP inh inactive.
COc1cc(C(=O)OCC(=O)NC2CC2)cc(OC)c1OC was read as PP1 counter inactive, PAFAH2 inh inactive, PAFAH1B2 inh inactive, PAFAH1B3 FP inh inactive, PP5 primary inactive and pPAFAH FP inh inactive.
Screening O=C(CN1CCCc2ccccc21)N/N=C/c1ccccc1 returned PP1 counter inactive, PAFAH2 inh inactive, PAFAH1B2 inh inactive, PAFAH1B3 FP inh inactive, PP5 primary inactive and pPAFAH FP inh inactive.
Screening COc1ccc(NC(=S)N2CCC(c3nc4ccc(Cl)cc4[nH]3)CC2)c(OC)c1 returned PP1 counter inactive, PAFAH2 inh inactive, PAFAH1B2 inh inactive, PAFAH1B3 FP inh inactive, PP5 primary inactive and pPAFAH FP inh 31.1.
O=C1C=C(NCc2ccccc2)c2ccccc2C1=O was read as PAFAH2 inh 53, PAFAH1B2 inh 27 and PAFAH1B3 FP inh 60.
Cc1ccc(C(=O)C2=C(O)C(=O)N(Cc3ccco3)C2c2cccc(Cl)c2)o1 (stereo not drawn) was read as PP1 counter 25, PAFAH2 inh inactive, PAFAH1B2 inh inactive, PAFAH1B3 FP inh inactive, PP5 primary inactive and pPAFAH FP inh inactive.
For CC(C)C(C(=O)NCC1CCCO1)N(Cc1ccco1)C(=O)CNS(=O)(=O)c1ccc(F)cc1 (stereo not drawn) the results were PP1 counter inactive, PAFAH2 inh inactive, PAFAH1B2 inh inactive, PAFAH1B3 FP inh inactive, PP5 primary inactive and pPAFAH FP inh 34.5.
Screening O=C(CN1CCN(S(=O)(=O)c2ccccc2)CC1)NC1CC1 returned PP1 counter inactive, PAFAH2 inh inactive, PAFAH1B2 inh inactive, PAFAH1B3 FP inh inactive, PP5 primary inactive and pPAFAH FP inh inactive.
Screening Cc1ccc(NC(=O)CSc2ncc(S(=O)(=O)c3ccccc3)c(=O)[nH]2)cc1C returned PP1 counter inactive, PAFAH2 inh inactive, PAFAH1B2 inh inactive, PAFAH1B3 FP inh inactive, PP5 primary inactive and pPAFAH FP inh inactive.
`COc1ccc(-n2nc(C(=O)NCC(=O)Nc3cccc(NC(C)=O)c3)c3ccccc3c2=O)cc1` gave PP1 counter inactive, PAFAH2 inh inactive, PAFAH1B2 inh inactive, PAFAH1B3 FP inh inactive, PP5 primary inactive and pPAFAH FP inh inactive.
For O=C(COC(=O)c1nc(Cl)ccc1Cl)NCc1ccc(Cl)cc1Cl the results were PAFAH2 inh inactive, PAFAH1B2 inh inactive and PAFAH1B3 FP inh inactive.
Screening Cc1ccc(S(=O)(=O)N2CCCCC2CCNC(=O)C(=O)NCC2CCCO2)cc1 (stereo not drawn) returned PP1 counter 17, PAFAH2 inh inactive, PAFAH1B2 inh inactive, PAFAH1B3 FP inh inactive, PP5 primary inactive and pPAFAH FP inh inactive.
Screening Cc1ccc(C(=O)N2CCN(c3ccc(NC(=S)NC(=O)Cc4ccccc4)cc3)CC2)cc1 returned PP1 counter inactive, PAFAH2 inh inactive, PAFAH1B2 inh inactive, PAFAH1B3 FP inh inactive, PP5 primary inactive and pPAFAH FP inh 25.1.
`O=C(O)CCc1ccc(-c2ccc(Br)cc2)n1-c1ccc(O)cc1` gave PAFAH2 inh inactive, PAFAH1B2 inh 33 and PAFAH1B3 FP inh inactive.
For O=C(COC(=O)c1cccc(S(=O)(=O)NCc2ccccc2)c1)NC1CC1 the results were PAFAH2 inh inactive, PAFAH1B2 inh inactive, PAFAH1B3 FP inh inactive and pPAFAH FP inh 27.
For CC1CC(C)CN(S(=O)(=O)c2ccc3c(c2)CC(=O)N3)C1 (stereo not drawn) the results were PP1 counter inactive, PAFAH2 inh inactive, PAFAH1B2 inh 27.5, PAFAH1B3 FP inh inactive, PP5 primary inactive and pPAFAH FP inh inactive.
N/C(=N\c1nc2c(c(=O)[nH]1)CCC2)Nc1cccc(Cl)c1 was read as PP1 counter inactive, PAFAH2 inh inactive, PAFAH1B2 inh inactive, PAFAH1B3 FP inh inactive, PP5 primary inactive and pPAFAH FP inh inactive.
Screening CC1(C)Cc2nc3sc4c(N5CCCC5)nnnc4c3cc2CO1 returned PP1 counter inactive, PP5 primary inactive and pPAFAH FP inh inactive.
Screening COc1ccc(C)cc1NCc1cc(=O)oc2cc(-c3ccccc3)c(O)cc12 returned PP1 counter inactive, PAFAH2 inh inactive, PAFAH1B2 inh inactive, PAFAH1B3 FP inh inactive, PP5 primary inactive and pPAFAH FP inh inactive.
For CCCc1nn2c(=O)cc(O)nc2s1 the results were PP1 counter inactive, PAFAH2 inh inactive, PAFAH1B2 inh inactive, PAFAH1B3 FP inh inactive, PP5 primary inactive and pPAFAH FP inh inactive.
